For five compounds, composite z-score and z-score results are on record in PubChem BioAssay.

The source made the active and inactive calls. Unless noted, how the calls were made is not given here.

Assay [1] can be described thus: compounds binding Alexa647 anti-His antibody – biochemical, small-molecule microarray, 635 nm fluorescence, artefact control for SMM control protein annotation, primary screen (AID 1128).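 Further: score merges feature fluorescence with signal-to-noise for each printed compound spot.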 Particulars: higher = more signal.
The test system of assay [2] is Human papillomavirus type 1a E7 protein (residues 1-88). Briefly: HPV1a E7 small-molecule binders, primary screen, biochemical, small-molecule microarray, residues 1-88, 635 nm (AID 1129). The following applies: small-molecule microarray binding, fluorescence 635 nm; higher = more signal.
Assay [3] deals with Focal adhesion kinase 1 (Homo sapiens) (UniProt Q05397). Briefly: PTK2 protein binding on printed compound slides – biochemical, small-molecule microarray, 635/667 nm fluorescence, BSA, DTT, primary screen (AID 1130).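 Further: composite of spot emission at 667 nm and signal to noise over triplicate slides.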 The following applies: 635 nm fluorescence, higher = more signal.
Sequence of Focal adhesion kinase 1 (Homo sapiens) (Q05397 whole entry, looked up): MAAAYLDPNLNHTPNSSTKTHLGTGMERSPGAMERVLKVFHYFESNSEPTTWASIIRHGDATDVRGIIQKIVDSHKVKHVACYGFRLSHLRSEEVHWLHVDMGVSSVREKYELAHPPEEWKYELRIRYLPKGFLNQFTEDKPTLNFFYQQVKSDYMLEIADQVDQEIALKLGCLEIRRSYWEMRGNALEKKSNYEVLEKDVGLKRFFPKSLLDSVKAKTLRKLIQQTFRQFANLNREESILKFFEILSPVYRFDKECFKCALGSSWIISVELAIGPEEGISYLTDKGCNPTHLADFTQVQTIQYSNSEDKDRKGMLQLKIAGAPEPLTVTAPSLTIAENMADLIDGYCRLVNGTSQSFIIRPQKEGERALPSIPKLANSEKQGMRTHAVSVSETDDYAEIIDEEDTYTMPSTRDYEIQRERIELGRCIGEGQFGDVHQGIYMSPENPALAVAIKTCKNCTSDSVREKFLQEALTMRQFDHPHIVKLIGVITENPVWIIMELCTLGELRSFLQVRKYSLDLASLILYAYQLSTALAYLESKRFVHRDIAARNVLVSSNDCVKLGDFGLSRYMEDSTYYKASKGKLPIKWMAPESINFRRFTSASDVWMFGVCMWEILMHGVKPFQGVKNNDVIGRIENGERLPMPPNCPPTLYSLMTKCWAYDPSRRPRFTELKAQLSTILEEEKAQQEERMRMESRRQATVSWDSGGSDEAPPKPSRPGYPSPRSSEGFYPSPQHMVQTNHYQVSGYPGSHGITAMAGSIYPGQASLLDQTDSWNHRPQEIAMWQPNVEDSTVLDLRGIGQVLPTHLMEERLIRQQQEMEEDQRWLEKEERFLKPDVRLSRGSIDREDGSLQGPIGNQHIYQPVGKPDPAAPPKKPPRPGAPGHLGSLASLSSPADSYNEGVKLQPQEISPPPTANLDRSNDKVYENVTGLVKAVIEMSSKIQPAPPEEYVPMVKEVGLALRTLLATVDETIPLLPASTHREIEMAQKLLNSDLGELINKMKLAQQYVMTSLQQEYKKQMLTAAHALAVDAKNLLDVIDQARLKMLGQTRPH
Assay [4] relates to Fibrinogen (Alexa647-labelled). Briefly: Alexa647-fibrinogen binding to printed small molecules – biochemical, small-molecule microarray, 635/667 nm fluorescence, artefact control for SMM control-protein annotation, profiling panel (AID 1131).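 Further: z-score merges 667 nm fluorescence with per-spot signal-to-noise over triplicate slides.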 The following applies: fibrinogen-A647 binding fluorescence, higher = more signal.
Assay [5] has as its target Follistatin (Homo sapiens) (UniProt P19883). Briefly: FST protein binding to printed compounds – biochemical, small-molecule microarray, 635/667 nm fluorescence, primary screen (AID 1132). Particulars: 635 nm fluorescence, higher = more signal.
The target in assay [6] is Fibroblast growth factor 2 (Homo sapiens) (UniProt P09038). Briefly: basic fibroblast growth factor binding to printed compounds – biochemical, small-molecule microarray, 635/667 nm fluorescence, primary screen (AID 1133). The following applies: FGF2, fluorescence 635/667, higher = more signal.
Sequence of Fibroblast growth factor 2 (Homo sapiens) (P09038 whole entry, looked up): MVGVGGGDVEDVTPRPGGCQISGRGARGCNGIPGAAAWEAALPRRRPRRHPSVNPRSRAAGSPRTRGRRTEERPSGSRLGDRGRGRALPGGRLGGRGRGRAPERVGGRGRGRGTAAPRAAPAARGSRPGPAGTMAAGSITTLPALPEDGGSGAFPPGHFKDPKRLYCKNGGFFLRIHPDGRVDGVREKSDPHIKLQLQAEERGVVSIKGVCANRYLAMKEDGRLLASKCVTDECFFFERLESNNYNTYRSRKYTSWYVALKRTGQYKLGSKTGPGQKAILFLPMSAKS
Assay [7] can be described thus: JC-1 mitochondrial potential readout, lung cancer cells – cell-based, A549, JC-1 fluorescence, basal, 24 h, 100 nL, profiling panel (AID 1138).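 Further: A549 lung adenocarcinoma cells under basal conditions with no added stimulus; test concentration not given here.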 Particulars: higher = more signal.
For a further assay, the system named is Lefty1. Briefly: Lefty1 protein binding to printed compounds – biochemical, small-molecule microarray, 635/667 nm fluorescence, primary screen (AID 1139). The following applies: fluorescence 635/667, higher = more signal.
The test system of assay [8] is wheat germ agglutinin (Triticum aestivum), Alexa647-labelled. Briefly: Alexa647-WGA lectin binding to printed small molecules – biochemical, small-molecule microarray, 635/667 nm fluorescence, artefact control for SMM control-protein annotation, profiling panel (AID 1140).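 Further: score merges 667 nm feature emission with signal to noise over triplicate slides.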 Particulars: WGA-A647 binding, 635 nm fluorescence, higher = more signal.
Assay [9] concerns the target Luciferin 4-monooxygenase (Photinus pyralis) (UniProt P08659). Briefly: inhibition of purified Photinus pyralis luciferase – biochemical, luminescence, purified enzyme, 2006 set, primary screen (AID 1141).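 Further: cell-free assay with purified firefly luciferase at 100 ng per well in PBS; test concentration not given here.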 Particulars: purified firefly luciferase, SteadyGlo luminescence, 30 min; higher = more signal, called active from +8 up or from −8 down.
In assay [10] the test system is Wnt5a (protein binding on small-molecule microarray). Briefly: small molecules binding Wnt5a protein – biophysical, small-molecule microarray, 635/667 nm fluorescence, primary screen (AID 1142).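 Further: fluorescence read at 667 nm with signal to noise per printed feature.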 The following applies: 635 nm fluorescence, higher = more signal.
A short description of assay [11]: ATP-based viability of Huh7 replicon cells – cell-based, CellTiter-Glo luminescence, basal, 48 h, cytotoxicity control for HCV replication inhibitor project, primary screen (AID 1143).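 Further: Huh7 hepatoma cells carrying a hepatitis C replication reporter with no stimulus; test concentration not given here.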 Particulars: higher = more signal, called active from +8 up or from −8 down. On the technique in general: In antiviral work, replicon cells carry a viral genome segment that copies itself.

Assay [12] in a line: Pseudomonas biofilm growth suppression – PAO1 strain, BacTiter-Glo luminescence, LB-PBS, primary screen (AID 1144). Particulars: P. aeruginosa PAO1 biofilm, 12 h, higher = more signal.
Assay [13] in a line: basal CRE-LacZ reporter activity in PC12 – cell-based, unstimulated, primary screen (AID 1145). Particulars: no forskolin, luminescence, 4.5 h, higher = more signal, called active from +8 up or from −8 down.
Assay [14] is described as follows: forskolin-driven CRE-LacZ activity in PC12 – cell-based, CRE-LacZ reporter, forskolin-stimulated, primary screen (AID 1146).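 Further: PC12 cells with 6xCRE LacZ reporter stimulated by forskolin 10 µM; beta-galactosidase reporter signal reflecting CREB driven transcription.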 The following applies: luminescence, 4.5 h, higher = more signal, called active from +8 up or from −8 down.
Assay [15] addresses Streptavidin (Streptomyces avidinii) (UniProt P22629). Briefly: compounds binding control protein streptavidin – biophysical, small-molecule microarray, 635/667 nm fluorescence, artefact control for SMM compound annotation, primary screen (AID 1147).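 Further: signal reflects streptavidin binding to arrayed compounds as a control protein.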 Particulars: higher = more signal.
A short description of assay [16]: probe aInhba binding on compound microarray – biochemical, small-molecule microarray, 635/667 nm fluorescence, primary screen (AID 1148).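 Further: score merges 667nm spot fluorescence with signal-to-noise for antibody binding to printed compounds.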 The following applies: higher = more signal.
The target in assay [17] is Torsin-1A (Homo sapiens) (UniProt O14656). Briefly: TOR1A wild-type binding on microarray – cell lysate, small-molecule microarray, lysate, 635/667 nm, primary screen (AID 1149). Particulars: COS7 hTOR1A-WT lysate, 635 nm fluorescence, higher = more signal.
Sequence of Torsin-1A (Homo sapiens) (O14656 whole entry, looked up): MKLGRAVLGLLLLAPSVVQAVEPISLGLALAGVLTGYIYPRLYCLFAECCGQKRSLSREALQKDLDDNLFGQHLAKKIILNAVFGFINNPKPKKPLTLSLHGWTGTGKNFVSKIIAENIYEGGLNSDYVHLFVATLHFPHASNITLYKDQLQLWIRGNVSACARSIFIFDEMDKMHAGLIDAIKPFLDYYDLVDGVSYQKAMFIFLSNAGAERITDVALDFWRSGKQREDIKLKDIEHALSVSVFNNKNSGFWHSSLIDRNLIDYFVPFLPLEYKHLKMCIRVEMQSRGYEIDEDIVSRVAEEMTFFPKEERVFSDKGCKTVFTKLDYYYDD
For assay [18] the target is unchanged. Briefly: torsin A mutant lysate binding on microarrays – cell lysate, small-molecule microarray, COS7 lysate, 635/667 nm fluorescence, primary screen (AID 1150).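 Further: score pools 667 nm emission and signal to noise measuring lysate protein binding.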 The following applies: COS7 hTOR1A mutant lysate, 635 nm fluorescence, higher = more signal.
In assay [19] the test system is Sonic hedgehog protein (Shh). Briefly: Sonic hedgehog microarray binding compounds – biochemical, small-molecule microarray, 635/667 nm fluorescence, primary screen (AID 1151).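 Further: Shh protein binding to compounds spotted on small-molecule microarray slides; score combines spot fluorescence intensity with signal-to-noise across triplicate slides.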 Particulars: 635 nm fluorescence, higher = more signal.

Sequence of Streptavidin (Streptomyces avidinii) (P22629 whole entry, looked up): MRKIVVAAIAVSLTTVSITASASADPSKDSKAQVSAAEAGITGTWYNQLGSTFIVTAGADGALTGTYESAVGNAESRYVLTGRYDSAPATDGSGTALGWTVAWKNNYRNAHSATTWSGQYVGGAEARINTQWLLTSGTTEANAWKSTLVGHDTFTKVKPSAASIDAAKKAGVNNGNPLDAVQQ
Sequence of Follistatin (Homo sapiens) (P19883 whole entry, looked up): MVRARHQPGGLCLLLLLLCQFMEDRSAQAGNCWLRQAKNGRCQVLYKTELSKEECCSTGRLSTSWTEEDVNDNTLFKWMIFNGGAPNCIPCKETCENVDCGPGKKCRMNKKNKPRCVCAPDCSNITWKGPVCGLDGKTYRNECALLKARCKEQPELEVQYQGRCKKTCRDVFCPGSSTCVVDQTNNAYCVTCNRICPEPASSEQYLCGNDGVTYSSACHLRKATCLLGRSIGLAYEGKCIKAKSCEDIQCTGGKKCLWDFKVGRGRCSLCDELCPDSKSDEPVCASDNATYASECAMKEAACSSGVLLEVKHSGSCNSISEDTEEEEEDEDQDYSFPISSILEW
Sequence of Luciferin 4-monooxygenase (Photinus pyralis) (P08659 whole entry, looked up): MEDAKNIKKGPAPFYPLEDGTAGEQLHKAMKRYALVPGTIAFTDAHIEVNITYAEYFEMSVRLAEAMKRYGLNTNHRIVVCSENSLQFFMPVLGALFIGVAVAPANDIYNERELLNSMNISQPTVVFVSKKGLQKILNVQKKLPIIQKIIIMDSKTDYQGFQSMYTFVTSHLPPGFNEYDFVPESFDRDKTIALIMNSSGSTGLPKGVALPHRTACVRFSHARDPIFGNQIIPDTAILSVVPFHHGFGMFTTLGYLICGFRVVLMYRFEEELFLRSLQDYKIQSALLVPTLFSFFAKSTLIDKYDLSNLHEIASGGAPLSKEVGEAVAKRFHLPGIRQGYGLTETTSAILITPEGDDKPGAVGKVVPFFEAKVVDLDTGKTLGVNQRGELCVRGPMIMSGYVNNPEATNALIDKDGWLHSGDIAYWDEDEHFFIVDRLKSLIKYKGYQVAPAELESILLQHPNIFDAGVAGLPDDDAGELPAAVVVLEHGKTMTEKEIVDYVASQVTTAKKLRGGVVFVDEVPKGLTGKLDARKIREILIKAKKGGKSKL

Regarding `COC(=O)C(CC#Cc1ccc2c(c1)[C@]1(C(=O)N2)[C@H](C(=O)N2CCCCCCC2)[C@H]2C(=O)O[C@H](c3ccccc3)[C@H](c3ccccc3)N2[C@@H]1c1ccc(OCCO)cc1)C(=O)OC`, the composite z-score is 3.39 in assay [1]; 1.32 in assay [2]; 4.91 in [3]; 0.943 in assay [4]; 1.49 in assay [5]; 1.6 in assay [6]. In addition, the composite z-score in the assay on Lefty1 was determined as 1.79; in assay [8] it was 1.77; in [10] it was 2.02; in [15], 4.12; in assay [16] it was 1.97; with Torsin-1A (Homo sapiens) [17], 3.57. The composite z-score worked out at 3.65 in the assay with Torsin-1A (Homo sapiens) [18] and 2.05 in [19]. Moreover, the z-score in [7] is -0.949; in assay [9], 0.035 (inactive); in assay [11] it was -0.873 (inactive); in assay [12], 1.02 (inactive); in assay [13], -0.581 (inactive); in [14] it was -0.546 (inactive).

Turning to `O=C1C2C=CC(C(O)C3CC=CCC3)N(Nc3ccc([N+](=O)[O-])cc3)C2C(=O)N1c1ccccc1` (stereo not given), the composite z-score stood at 2.2 in assay [1]; 1.2 in [2]; 0.876 in assay [3]; 0.994 in assay [4]; 1.36 in assay [5]; 0.0341 in assay [6]. The composite z-score in the assay with Lefty1 stood at 0.307; in assay [8] it was 0.862; in [10], 0.632; in assay [15] it was 0.941; in assay [16], 0.74; with Torsin-1A (Homo sapiens) [17] it was 0.26. Moreover, the composite z-score with Torsin-1A (Homo sapiens) [18] is 0.483; in assay [19] it was 0.606. The z-score in [7] was -0.861; in [9] it was 0.83 (inactive); in assay [11], -0.574 (inactive); in assay [12], -0.917 (inactive); in assay [13], 1.23 (inactive); in [14] it was 1.13 (inactive).

For `COCCOC(=O)N1C(=O)[C@@]2(c3cc(C#CC4=CCCCC4)ccc31)[C@H](c1ccc(O)cc1)N1[C@H](c3ccccc3)[C@H](c3ccccc3)OC(=O)[C@H]1[C@@H]2C(=O)N1CCc2cc(OC)c(OC)cc2C1`, the composite z-score was determined as 1.38 in [1]; 1.19 in [2]; 0.567 in assay [3]; 0.789 in assay [4]; 0.427 in assay [5]; 0.423 in [6]. The composite z-score with Lefty1 is 0.0605; in assay [8] it was 0.726; in [10], -0.0266; in assay [15], 0.112; in assay [16], 0.103; with Torsin-1A (Homo sapiens) [17] it was 0.175. Besides, the composite z-score with Torsin-1A (Homo sapiens) [18] is 0.893; in [19], 0.514. Also, the z-score is 0.273 in [7]; 0.0369 (inactive) in assay [9]; -0.713 (inactive) in [11]; 0.315 (inactive) in [12]; -0.375 (inactive) in assay [13]; 0.109 (inactive) in assay [14].

Regarding `OCCCc1cc[n+](Cc2cc3c(cc2Br)OCO3)cc1`, the composite z-score is -0.874 in assay [1]; -1.86 in assay [2]; -0.719 in assay [3]; -1.64 in [4]; -0.528 in [5]; -0.333 in [6]. Also, the composite z-score with Lefty1 is -0.903; in [8] it was -0.77; in assay [10], -0.265; in assay [15], -0.838; in assay [16], -0.209; with Torsin-1A (Homo sapiens) [17], -1.27. The values for the composite z-score (in the assay with Torsin-1A (Homo sapiens) [18]; in [19]) were -0.561 and -0.508, respectively. In addition, the z-score is -0.0611 in [7]; -0.903 (inactive) in assay [9]; -0.633 (inactive) in assay [11]; 0.0177 (inactive) in assay [12]; -0.374 (inactive) in [13]; -0.121 (inactive) in assay [14].

For the compound `COc1ccc(CCNC(=O)[C@@H]2c3ccccc3C(=O)N(Cc3cc(F)cc(C(F)(F)F)c3)[C@H]2c2ccc(CO)cc2)cc1`, the composite z-score in assay [1] was 0.634; in assay [2], 0.544; in [3], 0.137; in [4], 0.227; in assay [5], 1; in [6], 0.409. Besides, the composite z-score in the assay with Lefty1 was -0.192; in assay [8], 0.871; in assay [10], 0.0093; in [15] it was 0.234; in assay [16], 0.396; with Torsin-1A (Homo sapiens) [17], 0.642. The composite z-score with Torsin-1A (Homo sapiens) [18] was 0.478; in assay [19], 0.618. The z-score is 3.34 in [7]; -1.13 (inactive) in [9]; -0.489 (inactive) in assay [11]; 0.869 (inactive) in assay [12]; 0.585 (inactive) in assay [13]; -1.11 (inactive) in assay [14].
